FBW7 activator = human FBW7 E3 ligase activation, primary screen; Q969H0; AlphaScreen FBW7–phospho-cyclin E peptide binding, activator screen; normalized activity (activation), % at 26.1 µM; 650,000 tested, 0.13% active; AID 1259310; in the data active = normalized activity above about 1.9%;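 note: purified mutant Fbw7 with reduced substrate affinity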
Target sequence (Q969H0 whole entry, looked up): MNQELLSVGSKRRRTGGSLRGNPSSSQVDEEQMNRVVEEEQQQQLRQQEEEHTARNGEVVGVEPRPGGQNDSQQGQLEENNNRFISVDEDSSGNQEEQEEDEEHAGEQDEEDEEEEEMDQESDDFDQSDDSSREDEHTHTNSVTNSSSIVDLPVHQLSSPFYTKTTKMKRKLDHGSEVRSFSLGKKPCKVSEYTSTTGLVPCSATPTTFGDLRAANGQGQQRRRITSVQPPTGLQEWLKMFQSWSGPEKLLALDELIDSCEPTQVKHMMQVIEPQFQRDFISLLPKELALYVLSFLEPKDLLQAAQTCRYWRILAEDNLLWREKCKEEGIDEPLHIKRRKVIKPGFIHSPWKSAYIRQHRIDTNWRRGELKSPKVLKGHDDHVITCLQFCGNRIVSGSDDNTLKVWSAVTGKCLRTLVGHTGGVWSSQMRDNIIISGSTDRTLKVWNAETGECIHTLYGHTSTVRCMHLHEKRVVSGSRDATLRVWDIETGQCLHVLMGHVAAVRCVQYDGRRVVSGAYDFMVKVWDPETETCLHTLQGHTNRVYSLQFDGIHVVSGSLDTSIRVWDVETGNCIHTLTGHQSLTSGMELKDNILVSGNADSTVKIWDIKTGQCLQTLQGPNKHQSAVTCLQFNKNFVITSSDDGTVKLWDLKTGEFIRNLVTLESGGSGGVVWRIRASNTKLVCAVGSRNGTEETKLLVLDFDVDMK
TEAD-YAP block = TEAD-YAP interaction inhibition | HEK-TIYL cells, TEAD-Gal4/YAP UAS-luciferase luminescence | inhibition, % at 9.12 µM | 640,000 tested, 1.4% active; in the data active = inhibition above about 32%
MITF primary = human MITF inhibition, primary screen; O75030; AlphaScreen MITF homodimerization, bead proximity signal; inhibition, % at 2.6 µM; 650,000 tested, 0.91% active; AID 1259374; in the data active = inhibition above about 50%
GPR151 ag = human GPR151 activation; Q8TDV0; PathHunter beta-arrestin GPR151 cells, luminescence; activation, % at 11.2 µM; 650,000 tested, 1% active; AID 1508602; in the data active = activation above about 4.9%
MITF inh conf = confirmation of human MITF inhibitors. shares compounds with MITF primary. AlphaScreen MITF homodimerization, biotin/His-MITF beads. 4,700 tested, 16% active. inhibition, % at 2.6 µM;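 active = inhibition above a cutoff derived from the DMSO control wells, cut at about 28% in these data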;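 note: inhibitors lower the bead chemiluminescence by keeping MITF from dimerizing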
AlphaScreen DR = AlphaScreen optical interference, dose response counter-screen; shares compounds with MITF primary; AlphaScreen optical interference counterscreen, cell-free; IC50, µM; 480 tested, 6% active; call rule not given here
AS interf ctr = AlphaScreen optical interference, counter-screen | 4,700 tested, 7.6% active | LysRS AlphaScreen counterscreen, signal interference, triplicate | inhibition, % at 2.6 µM | shares compounds with MITF primary;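 active = inhibition above a cutoff derived from the DMSO control wells, cut at about 30% in these data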
A number is an active result; . = inactive; / = no result given. Only some compounds are listed: those with a hit (about 3.4% of all), similar ones and a draw of the others.

SMILES	FBW7 activator	TEAD-YAP block	MITF primary	GPR151 ag	MITF inh conf	AS interf ctr	others
O=C(NCC(O)C(=O)N1CCOCC1)c1cccc(Nc2ccc3[nH]ncc3c2)n1 (configuration not stated)	.	.	57	.	62	.	AlphaScreen DR=.
Cc1cc(C)cc(-n2c(SCC(N)=O)nc3c(c2=O)SCC3)c1	.	.	.	.	/	/
O/N=C/c1ccc[n+](C/C=C/c2ccccc2)c1	.	.	.	.	/	/
Cc1cccc(C(C)(C)C)c1OCCN1CCOCC1	.	.	80	.	.	.
c1ccc(-c2cc(NCCCn3ccnc3)nc(-c3cccnc3)n2)cc1	.	.	53	.	.	39
COc1ccc(-c2nc3c(NCCc4ccc(O)cc4)ncnc3n2C(C)C)cc1	.	.	.	.	/	/
Cc1cc(=S)cc(C)n1CCCn1ccnc1	.	.	.	.	/	/
Cc1cc(OCCOCCN2CCNCC2)cc(C)c1Cl	.	.	64.0	.	.	.
CCCCNC(=O)CSc1nc2cc3c(cc2c(=O)n1CCC(=O)N1CCN(c2ccccc2)CC1)OCO3	.	.	.	.	/	/
CCC1CCCCN1C(=O)Cn1nc([N+](=O)[O-])cc1C (configuration not stated)	.	.	91	.	.	.
CCc1c(C)sc2ncn(C3CCN(C(=O)CCn4nc(C)cc4C)CC3)c(=O)c12	.	.	.	.	/	/
CCOC(=O)c1cccc(NC(=O)c2noc3c2COc2ccccc2-3)c1	.	.	.	.	/	/
CCOc1ccc(N2CC(C(=O)N3CCN(C(=O)C4CC(=O)N(c5ccc(OCC)cc5)C4)CC3)CC2=O)cc1 (configuration not stated)	.	.	.	.	/	/
COc1ccc(CNC(=O)N2CCN(CC(=O)c3ccco3)CC2)cc1OC	.	.	54	.	.	.
COc1cccc(NS(=O)(=O)c2cc(C(=O)N3CCN(c4ccccc4)CC3)ccc2NCc2ccccc2OC)c1	.	.	.	.	/	/
CCN1CCN(CCOCCOc2ccc(F)cc2)CC1	.	.	70.3	.	32.1	.	AlphaScreen DR=.
COc1ccccc1C1CN(Cc2nc[nH]c2C)Cc2ccccc2O1 (configuration not stated)	.	.	.	.	/	/
CCC(C)C(=O)Nc1nc2c(s1)C(=O)CC(C(=O)N(C)C(C)C)C2 (configuration not stated)	.	.	.	.	/	/
COc1ccccc1N1CCN(C(=O)CSc2nc3ccccc3c(=O)n2NC(=O)c2ccccc2)CC1	.	.	75	.	.	.
S=c1[nH]nc(-c2cccs2)n1-c1ccc2c(c1)OCO2	.	.	.	.	/	/
Fc1ccc(-c2cc(NCCCn3ccnc3)nc(-c3ccccc3)n2)cc1	.	.	55.2	.	33.9	42.0
CC(C)(c1ccccc1)c1ccc(OCCCN2CCNCC2)cc1	.	.	58	.	.	.
Cc1cc(NC(=O)CSC2=NC(=O)C(c3ccccc3)C(=O)N2)no1 (configuration not stated)	.	.	.	.	/	/
Cc1cc(CN(C)Cc2c(C(=O)N3CCCCC3)nc3c(C)cccn23)on1	.	.	.	.	/	/
O=C(c1csc(-n2cccc2)n1)N1CCN(c2ccccc2O)CC1	.	.	.	.	/	/
SMILES	FBW7 activator	TEAD-YAP block	MITF primary	GPR151 ag	MITF inh conf	AS interf ctr	others
CC(=O)c1ccc(N2CCN(Cc3cccs3)CC2)cc1	.	.	56	.	.	.
CCNc1nc(NCC)nc(N2N=C(C)CC2=O)n1	.	.	71	.	41	66
O=C(CNCCc1ccccc1)Nc1ccccc1N1CCOCC1	.	.	51.1	.	.	.
CN1CCN(CC(=O)Nc2c3c(nc4ccccc24)CCCC3)CC1	.	.	60	.	.	.
Cc1c(-c2cccc(NC(=O)c3c(F)cccc3F)c2)nc2ncccn12	.	.	.	.	/	/
COc1cc(CN2CCN(Cc3ccc(Cl)cc3)CC2)cc(OC)c1	.	.	84	.	.	.
CCc1ccccc1N1CCN(S(=O)(=O)c2ccc(F)cc2OC)CC1	.	.	.	.	/	/
COc1ccc(OC)c(/C=C2/C(=O)ON=C2C)c1	.	.	.	.	/	/
CCOc1cc(CN2CCN(Cc3ccc(CC)cc3)CC2)ccc1OC	.	.	59	.	.	.
COc1ccc2c(CNCc3cc(Br)ccc3OC)c(C(=O)O)n(C)c2c1	.	.	.	.	/	/
COCc1ccc(O)c2ncccc12	.	91	91	.	109	101
COc1cc(COc2ccc3c4c(c(=O)oc3c2)CCCC4)cc(OC)c1OC	.	.	57	.	.	.
O=C(c1cc(-c2ccccc2O)on1)N1CCN(Cc2ccccc2)CC1	.	.	.	.	/	/
CN1CCN(CCOc2ccc(Cl)cc2C(C)(C)C)CC1	.	.	78.6	.	.	.
C=CCc1ccc(OCCN2CCN(CC)CC2)c(OC)c1	.	.	71	.	.	.
Cc1[nH][nH]c(=O)c1C(c1ccccc1OCc1ccc(Br)cc1)c1c(C)[nH][nH]c1=O	.	.	66	.	46	.
CCOc1ccc(N(C(C)C(=O)Nc2ccccc2OC)S(C)(=O)=O)cc1 (configuration not stated)	.	.	.	.	/	/
Cc1cc(C)c(OCCN2CCOCC2)c(Cl)c1	.	.	54	.	.	.
Cc1ccc(-c2nc(-c3ccc(Cl)cc3)no2)cc1	.	.	.	.	/	/
CC(=O)N(C)c1ccc(OCC(O)CN2CCN(Cc3ccccc3)CC2)cc1 (configuration not stated)	.	.	82	.	.	.
O=C(NN1C(=O)CSC1=S)c1ccccc1	.	.	.	.	/	/
COC(=O)c1cc(S(=O)(=O)NCc2ccccc2Cl)c[nH]1	.	.	.	.	/	/
N#CC1=c2/c(=C/c3ccco3)c(N)c(C#N)n2C(=O)C(c2ccco2)S1 (configuration not stated)	.	.	68	.	47	.	AlphaScreen DR=.
CCc1ccc(NC(=O)Cn2cnc3c(cnn3-c3ccc(C)c(C)c3)c2=O)cc1	.	.	.	.	/	/
O=C(CS(=O)CC(=O)Nc1ccc2c(c1)OCCO2)Nc1ccc(F)cc1 (configuration not stated)	.	.	.	.	/	/
SMILES	FBW7 activator	TEAD-YAP block	MITF primary	GPR151 ag	MITF inh conf	AS interf ctr	others
Cc1ccc(/C=C(\C#N)C(=O)Nc2ccccc2Cl)o1	.	.	.	.	/	/
COc1ccc(OC)c(/C=C/C(=O)NCCN2CCC(N(C)C3CCCCC3C)CC2)c1 (configuration not stated)	.	.	52	.	.	.
Fc1ccccc1CN1CCN(C2CCCC2)CC1	.	.	.	.	/	/
O=[N+]([O-])c1ccc(OCCNCc2ccco2)cc1	.	.	56	.	.	.
c1ccc(C(NCc2cccnc2)c2ccccc2)cc1	.	.	86.3	.	.	.
COc1c(Cl)cc(Cl)cc1/C=c1\sc2nc(-c3ccccc3)c(-c3ccccc3)n2c1=O	.	.	.	.	/	/
CCN(CC)CCN(C)Cc1c(F)cccc1Cl	.	.	56	.	.	.
COc1cc(CN2CCN(C(=O)c3ccc(F)cc3)CC2)cc(OC)c1O	.	.	53.4	.	.	.
O=c1[nH]c(N2CCOCC2)nc2c1CCN(Cc1ccccc1F)C2	.	.	.	.	/	/
